This note sets out measurements from PubChem BioAssay.

Assay [1] in a line: compounds binding Alexa647 anti-His antibody – biochemical, small-molecule microarray, 635 nm fluorescence, artefact control for SMM control protein annotation, primary screen (AID 1128).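 Further: score merges feature fluorescence with signal-to-noise for each printed compound spot.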 As to conditions: higher = more signal.
Assay [2] deals with Human papillomavirus type 1a E7 protein (residues 1-88). Nature of the assay: HPV1a E7 small-molecule binders, primary screen, biochemical, small-molecule microarray, residues 1-88, 635 nm (AID 1129). Particulars: small-molecule microarray binding, fluorescence 635 nm; higher = more signal.
Assay [3] deals with Focal adhesion kinase 1 (Homo sapiens) (UniProt Q05397). As to the kind of experiment: PTK2 protein binding on printed compound slides – biochemical, small-molecule microarray, 635/667 nm fluorescence, BSA, DTT, primary screen (AID 1130).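 Further: composite of spot emission at 667 nm and signal to noise over triplicate slides.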 As to conditions: 635 nm fluorescence, higher = more signal.
Assay [4] deals with Fibrinogen (Alexa647-labelled). As to the kind of experiment: Alexa647-fibrinogen binding to printed small molecules – biochemical, small-molecule microarray, 635/667 nm fluorescence, artefact control for SMM control-protein annotation, profiling panel (AID 1131).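 Further: z-score merges 667 nm fluorescence with per-spot signal-to-noise over triplicate slides.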 Particulars: fibrinogen-A647 binding fluorescence, higher = more signal.
Assay [5] deals with Follistatin (Homo sapiens) (UniProt P19883). Nature of the assay: FST protein binding to printed compounds – biochemical, small-molecule microarray, 635/667 nm fluorescence, primary screen (AID 1132). Particulars: 635 nm fluorescence, higher = more signal.
Assay [6] concerns the target Fibroblast growth factor 2 (Homo sapiens) (UniProt P09038). Nature of the assay: basic fibroblast growth factor binding to printed compounds – biochemical, small-molecule microarray, 635/667 nm fluorescence, primary screen (AID 1133). Particulars: FGF2, fluorescence 635/667, higher = more signal.
The nature of assay [7]: JC-1 mitochondrial potential readout, lung cancer cells – cell-based, A549, JC-1 fluorescence, basal, 24 h, 100 nL, profiling panel (AID 1138).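 Further: A549 lung adenocarcinoma cells under basal conditions with no added stimulus; test concentration not given here.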 Particulars: higher = more signal.
A further assay concerns Lefty1. Nature of the assay: Lefty1 protein binding to printed compounds – biochemical, small-molecule microarray, 635/667 nm fluorescence, primary screen (AID 1139). As to conditions: fluorescence 635/667, higher = more signal.
For assay [8], the system named is wheat germ agglutinin (Triticum aestivum), Alexa647-labelled. As to the kind of experiment: Alexa647-WGA lectin binding to printed small molecules – biochemical, small-molecule microarray, 635/667 nm fluorescence, artefact control for SMM control-protein annotation, profiling panel (AID 1140).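 Further: score merges 667 nm feature emission with signal to noise over triplicate slides.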 As to conditions: WGA-A647 binding, 635 nm fluorescence, higher = more signal.

Assay [9] has as its target Luciferin 4-monooxygenase (Photinus pyralis) (UniProt P08659). Nature of the assay: inhibition of purified Photinus pyralis luciferase – biochemical, luminescence, purified enzyme, 2006 set, primary screen (AID 1141).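 Further: cell-free assay with purified firefly luciferase at 100 ng per well in PBS; test concentration not given here.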 Particulars: purified firefly luciferase, SteadyGlo luminescence, 30 min; higher = more signal, called active from +8 up or from −8 down.

Active and inactive are the calls of the source.

Chain of Focal adhesion kinase 1 (Homo sapiens) (Q05397 whole entry, looked up): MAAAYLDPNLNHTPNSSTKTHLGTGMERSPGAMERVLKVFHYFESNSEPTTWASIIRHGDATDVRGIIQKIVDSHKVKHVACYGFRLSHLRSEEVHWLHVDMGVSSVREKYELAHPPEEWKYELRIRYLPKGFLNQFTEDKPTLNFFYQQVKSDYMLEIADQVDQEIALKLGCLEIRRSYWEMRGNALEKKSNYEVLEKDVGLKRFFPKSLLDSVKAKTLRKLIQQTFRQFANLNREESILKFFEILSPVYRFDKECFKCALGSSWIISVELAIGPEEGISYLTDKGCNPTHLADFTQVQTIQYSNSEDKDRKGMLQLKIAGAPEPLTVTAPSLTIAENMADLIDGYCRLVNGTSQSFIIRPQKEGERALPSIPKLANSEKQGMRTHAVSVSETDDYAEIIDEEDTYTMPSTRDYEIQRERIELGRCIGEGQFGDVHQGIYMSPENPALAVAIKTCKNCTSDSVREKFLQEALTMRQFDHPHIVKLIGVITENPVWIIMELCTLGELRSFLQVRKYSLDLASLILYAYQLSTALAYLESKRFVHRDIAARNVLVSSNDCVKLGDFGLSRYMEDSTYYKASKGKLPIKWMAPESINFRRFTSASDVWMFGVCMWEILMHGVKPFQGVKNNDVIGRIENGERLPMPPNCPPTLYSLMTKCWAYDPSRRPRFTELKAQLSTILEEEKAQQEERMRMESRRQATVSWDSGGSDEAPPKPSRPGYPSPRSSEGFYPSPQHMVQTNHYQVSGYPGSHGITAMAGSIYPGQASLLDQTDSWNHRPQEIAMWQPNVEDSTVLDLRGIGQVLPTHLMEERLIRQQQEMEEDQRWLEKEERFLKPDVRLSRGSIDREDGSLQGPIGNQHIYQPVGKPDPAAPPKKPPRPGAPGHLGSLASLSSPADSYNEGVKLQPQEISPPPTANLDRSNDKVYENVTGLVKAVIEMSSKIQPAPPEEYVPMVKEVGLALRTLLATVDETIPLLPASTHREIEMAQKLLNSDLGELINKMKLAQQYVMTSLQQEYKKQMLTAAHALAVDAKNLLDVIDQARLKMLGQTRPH
Chain of Follistatin (Homo sapiens) (P19883 whole entry, looked up): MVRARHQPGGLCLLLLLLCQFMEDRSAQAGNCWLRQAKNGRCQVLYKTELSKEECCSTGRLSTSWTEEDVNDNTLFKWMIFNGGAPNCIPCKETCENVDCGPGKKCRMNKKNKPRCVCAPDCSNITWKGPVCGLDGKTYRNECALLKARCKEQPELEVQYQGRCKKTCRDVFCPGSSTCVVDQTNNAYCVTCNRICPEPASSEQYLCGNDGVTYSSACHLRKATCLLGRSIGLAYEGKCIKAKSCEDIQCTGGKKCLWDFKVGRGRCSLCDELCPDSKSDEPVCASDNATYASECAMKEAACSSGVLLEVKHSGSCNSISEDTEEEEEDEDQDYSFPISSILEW
Chain of Luciferin 4-monooxygenase (Photinus pyralis) (P08659 whole entry, looked up): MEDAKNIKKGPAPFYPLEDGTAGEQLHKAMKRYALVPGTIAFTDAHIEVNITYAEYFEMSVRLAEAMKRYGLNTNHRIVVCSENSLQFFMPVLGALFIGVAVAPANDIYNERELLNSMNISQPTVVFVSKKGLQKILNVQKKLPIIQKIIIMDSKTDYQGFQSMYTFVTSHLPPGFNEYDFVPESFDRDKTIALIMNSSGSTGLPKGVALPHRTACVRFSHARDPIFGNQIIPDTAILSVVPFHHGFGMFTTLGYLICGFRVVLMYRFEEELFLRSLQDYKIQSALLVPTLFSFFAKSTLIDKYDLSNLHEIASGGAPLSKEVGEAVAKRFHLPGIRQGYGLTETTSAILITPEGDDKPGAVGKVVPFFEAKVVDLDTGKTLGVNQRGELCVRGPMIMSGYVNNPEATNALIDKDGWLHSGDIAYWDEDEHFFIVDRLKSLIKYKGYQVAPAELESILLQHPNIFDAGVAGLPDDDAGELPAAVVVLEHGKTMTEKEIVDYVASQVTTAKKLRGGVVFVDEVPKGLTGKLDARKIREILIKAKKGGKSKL
Chain of Fibroblast growth factor 2 (Homo sapiens) (P09038 whole entry, looked up): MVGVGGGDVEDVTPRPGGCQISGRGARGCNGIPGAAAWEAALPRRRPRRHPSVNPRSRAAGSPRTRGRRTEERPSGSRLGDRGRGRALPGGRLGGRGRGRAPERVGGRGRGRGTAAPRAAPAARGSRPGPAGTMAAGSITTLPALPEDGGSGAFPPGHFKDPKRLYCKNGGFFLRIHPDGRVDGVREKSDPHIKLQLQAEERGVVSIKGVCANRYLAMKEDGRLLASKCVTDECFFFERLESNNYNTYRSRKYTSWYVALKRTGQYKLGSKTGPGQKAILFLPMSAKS

`OCC1C=C(/C=C/c2ccccc2)CN1Cc1ccccc1Br` (stereo not given): the composite z-score is 1.5 in assay [1]; 0.278 in assay [2]; -0.18 in [3]; 0.891 in assay [4]; 1.29 in assay [5]; 1.39 in [6]. Also, the composite z-score in the assay on Lefty1 worked out at 1.51; in assay [8] it was 0.94. Besides, the z-score is 0.426 in assay [7] and -1.05 (inactive) in [9].

Consider `COCCOC(=O)N1C(=O)[C@@]2(c3cc(C#CC4=CCCCC4)ccc31)[C@H](C(N)=O)[C@H]1C(=O)O[C@H](c3ccccc3)[C@H](c3ccccc3)N1[C@@H]2c1ccc(O)cc1`, for which the composite z-score in assay [1] is 0.753; in assay [2], 1.18; in assay [3], 0.671; in assay [4], 0.958; in [5] it was 0.886; in assay [6], 0.58. Further, the composite z-score in the assay on Lefty1 amounted to 0.553; in [8], 0.686. The values for the z-score in assay [7] and in [9] were -1.1 and -1.98 (inactive), respectively.

Consider `NCCCCCNC(=O)[C@H]1C[C@H]2C(=O)N3CCC[C@H]3C(=O)N2[C@H]1c1ccc(O)cc1`, for which the composite z-score in [1] was determined as 0.695; in assay [2], 1.15; in [3] it was 0.223; in assay [4], 0.894; in assay [5] it was 1.34; in assay [6] it was 1.35. The composite z-score was determined as 1.1 in the assay on Lefty1 and 0.781 in [8]. The z-score was -0.373 in assay [7] and -0.462 (inactive) in assay [9].

With `CCCCC(O)C1C=CC2C(=O)N(C)C(=O)C2N1N1CCCCC1` (stereo not given), the composite z-score in assay [1] is 1.69; in [2] it was 0.678; in [3], 0.367; in assay [4], 1.03; in [5] it was 0.971; in [6], -0.331. For the same molecule, the composite z-score in the assay on Lefty1 is 0.412; in assay [8] it was 1.19. The values for the z-score in assay [7] and in assay [9] were -0.0954 and 0.452 (inactive), respectively.

For `O=C1O[C@@H](c2ccccc2)[C@@H](c2ccccc2)N2[C@@H](c3ccc(OCCO)cc3)[C@]3(C(=O)Nc4ccc(C#CCCO)cc43)[C@@H](C(=O)NC[C@H](O)c3ccccc3)[C@H]12`, the composite z-score in assay [1] worked out at 0.797; in assay [2], 1.17; in [3], 0.947; in assay [4], 0.668; in [5] it was 1.34; in [6] it was 1.01. The composite z-score with Lefty1 was found to be 0.958; in assay [8], 0.356. Besides, the z-score is 0.225 in assay [7] and -1.15 (inactive) in assay [9].

Turning to `O=C(CS)NCCCCCNC(=O)[C@@H]1C[C@@H]2C(=O)NCC(=O)N2[C@@H]1c1cccc(OCCO)c1`, the composite z-score in assay [1] was 3.09; in assay [2], -0.0552; in assay [3] it was 1.8; in [4], 0.0984; in [5], 1.25; in [6], 0.817. Besides, the composite z-score in the assay on Lefty1 was 0.106; in assay [8], 0.502. Moreover, the z-score was 1.12 in assay [7] and -2.27 (inactive) in assay [9].

With `CC(C)NC(=O)[C@@]1(Cc2ccccc2I)c2ccccc2C(=O)N(Cc2ccccc2Cl)[C@H]1c1ccc(CO)cc1`, the composite z-score in [1] came out at 2.99; in assay [2], 1.2; in assay [3] it was 0.252; in [4] it was 0.443; in assay [5], 1.19; in [6], 0.566. Also, the composite z-score came to 0.443 with Lefty1 and 0.858 in [8]. The z-score was 1.46 in [7] and -0.577 (inactive) in assay [9].

For `C[N+](C)(C)CCCC[C@@H]1NC(=O)[C@@H]2C[C@H](C(=O)NCCCCCN)[C@H](c3ccc(O)cc3)N2C1=O`, the composite z-score in assay [1] came to 2.08; in assay [2], 1.05; in assay [3], 0.0992; in assay [4] it was 0.927; in assay [5], 1.4; in [6] it was 1.8. Moreover, the composite z-score in the assay with Lefty1 amounted to 1.64; in assay [8] it was 0.87. The z-score was 0.962 in [7] and -1.26 (inactive) in assay [9].

For the molecule `COc1ccc([Si](C)(C)[C@@H]2[C@@H](CC(=O)N3CCC[C@H]3CO)O[C@]3(C(=O)N(Cc4cccc(I)c4)c4ccccc43)[C@H]2C)cc1`, the composite z-score in [1] is 2.04; in assay [2], 0.781; in [3] it was -0.204; in assay [4], 0.591; in assay [5], 1.39; in [6], 1.76. The composite z-score in the assay with Lefty1 is 1.64; in assay [8] it was 0.481. Besides, the z-score in assay [7] is -0.77; in [9], -0.368 (inactive).

With `CCCNC(=O)[C@@]1(Sc2ccc(C)cc2)CC(=O)N(Cc2ccccc2C(F)(F)F)[C@@H]1c1ccc(CO)cc1I`, the composite z-score in [1] is -0.132; in [2], 0.934; in assay [3], 0.0382; in assay [4], 0.956; in assay [5], 1.36; in assay [6], 0.76. For the same molecule, the composite z-score is 0.849 in the assay with Lefty1 and 0.28 in [8]. Besides, the z-score in assay [7] was -0.722; in assay [9], 0.262 (inactive).

Take `CCCC=C(CCC)[C@@H](NC(=O)OCC(C)C)c1ccccc1`: the composite z-score stood at 0.665 in assay [1]; 1.15 in assay [2]; 0.172 in assay [3]; 0.471 in assay [4]; 0.978 in assay [5]; 0.16 in assay [6]. The composite z-score with Lefty1 turned out to be 0.822; in assay [8] it was 0.126. Further, the values for the z-score in assay [7] and in assay [9] were -0.138 and 0.936 (inactive), respectively.

Turning to `CCOC(=O)C1=CC[C@@H](c2ccc(C(F)(F)F)cc2)N(S(=O)(=O)c2ccc(C)cc2)[C@H]1c1ccccc1`, the composite z-score in assay [1] is 2.1; in assay [2] it was 1.21; in assay [3] it was 0.81; in assay [4], 0.955; in assay [5] it was 0.377; in [6], -0.149. Further, the results for the composite z-score (in the assay on Lefty1; in assay [8]) were 0.0777 and 1.22, respectively. Moreover, the z-score in [7] was -1.9; in assay [9], 0.849 (inactive).

Take `COCCCNC(=O)[C@@]1(Cc2ccccc2)N=C(c2ccc(OCCCO)cc2)O[C@H]1c1ccccc1CN=[N+]=[N-]`: the composite z-score was 2.82 in assay [1]; 1.17 in assay [2]; 0.944 in assay [3]; 0.913 in assay [4]; 1.3 in [5]; 0.122 in [6]. Besides, the results for the composite z-score (in the assay on Lefty1; in assay [8]) were 0.872 and 1.18, respectively. The z-score in [7] is 1.99; in assay [9], -0.781 (inactive).

On to `O=C1O[C@@H](c2ccccc2)[C@@H](c2ccccc2)N2[C@@H](c3ccccc3OCCO)[C@]3(C(=O)Nc4ccc(C#CC5(O)CCCCCC5)cc43)[C@@H](C(=O)N3CCN(c4ncccn4)CC3)[C@H]12`, for which the composite z-score in assay [1] came out at 1.25; in assay [2] it was 1.2; in assay [3] it was 0.564; in assay [4], 0.885; in assay [5], 1.03; in [6], 1.15. Also, the composite z-score in the assay on Lefty1 was 0.62; in [8] it was 0.742. For the same molecule, the z-score is -0.758 in assay [7] and -1.39 (inactive) in assay [9].

As for `COC(=O)[C@]1(Cc2ccccc2)N=C(c2ccc(OCCCO)cc2)O[C@@H]1c1ccccc1N=[N+]=[N-]`, the composite z-score in assay [1] was determined as 1.15; in assay [2], 1.2; in assay [3], 0.442; in assay [4], 0.863; in assay [5], 1.36; in assay [6], 1.29. In addition, the composite z-score is 0.83 with Lefty1 and 0.464 in [8]. The values for the z-score in assay [7] and in assay [9] were -1.24 and -4.8 (inactive), respectively.

As for `CC(C)CCC[C@@H](C)[C@H]1CC[C@@]2(C)C3=C(CC[C@]12C)[C@@]1(C)CC[C@H](OC(=O)c2ccc(C(F)(F)F)nc2)C(C)(C)C1CC3` (stereo not given in full), the composite z-score was 0.38 in assay [1]; 0.763 in assay [2]; 0.251 in assay [3]; 0.723 in [4]; 0.599 in [5]; 0.695 in assay [6]. Also, the results for the composite z-score (in the assay on Lefty1; in [8]) were 0.666 and 0.231, respectively. The values for the z-score in assay [7] and in assay [9] were 0.425 and -1.41 (inactive), respectively.

As for `C=CCC(OC(C)=O)[C@@H]1[C@@H](N(Cc2ccc(-c3cccc(C(F)(F)F)c3)o2)C(=O)c2cccc3ccccc23)c2cc(OCCCO)ccc2N1C(=O)Cc1ccc2ccccc2c1` (stereo not given in full), the composite z-score in assay [1] was 0.383; in assay [2] it was -0.688; in [3], 0.172; in assay [4], 0.702; in assay [5], 0.37; in assay [6], -0.129. Further, the composite z-score is -0.0051 in the assay with Lefty1 and 0.178 in assay [8]. Moreover, the z-score in assay [7] was -0.65; in assay [9] it was 0.335 (inactive).
